The source of these data is PubChem BioAssay (NCI).

Experiment [1] can be described thus: NCI Yeast Anticancer Drug Screen. Data for the rad50 strain (AID 155).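 Also: 0% = growth of vehicle-only cultures of the same strain.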 Particulars: S. cerevisiae rad50 strain growth inhibition, stronger effect = higher value. The method in brief:
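Compounds were tested on a yeast strain with an engineered DNA damage repair alteration; the reported value is growth inhibition normalised to vehicle treatment.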

Experiment [2] can be described thus: NCI Yeast Anticancer Drug Screen. Data for the mec2-1 strain (AID 157). Conditions: S. cerevisiae mec2-1 strain, stronger effect = higher value. The method in brief: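 Yeast mec2-1 mutant treated with compound. Readout: growth inhibition vs vehicle controls.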
Experiment [3] can be described thus: NCI Yeast Anticancer Drug Screen. Data for the sgs1 mgt1 strain (AID 161).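 Also: 0% = growth of cultures given vehicle only.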 Particulars: S. cerevisiae sgs1 mgt1 strain, stronger effect = higher value. A digest of the protocol: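 Read-out: growth inhibition vs vehicle controls. Cells: mutant yeast strain deficient in DNA damage repair.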
The nature of experiment [4]: NCI Yeast Anticancer Drug Screen. Data for the cln2 rad14 strain (AID 165).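 Also: 0% = growth equal to vehicle treated cultures.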 Particulars: S. cerevisiae cln2 rad14 strain, stronger effect = higher value. A digest of the protocol: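 cln2 rad14 yeast strain; compound exposure; growth inhibition read vs vehicle controls.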
The nature of experiment [5]: NCI Yeast Anticancer Drug Screen. Data for the bub3 strain (AID 167). Particulars: S. cerevisiae bub3 mutant strain, stronger effect = higher value. A digest of the protocol:
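Growth of a checkpoint-deficient yeast mutant is measured after compound exposure. Values represent inhibition relative to vehicle.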

Experiment [6] in a line: NCI Yeast Anticancer Drug Screen. Data for the mlh1 rad18 strain (AID 175). Conditions: S. cerevisiae mlh1 rad18 strain growth inhibition, stronger effect = higher value. A digest of the protocol:
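Yeast w/ defined DNA-repair lesions; compound exposure; growth vs vehicle controls → % inhibition.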

Where [7] appears, read: at 5.0 µM (retest, dose inferred, filed as 0.5).
[8] abbreviates: at 50.0 µM (retest, dose inferred, filed as 5.0).

The panel holds about 79,000 compounds, 15% with a hit somewhere; the sample as a whole holds those more often. Unmarked numbers belong to inactive results. Active and inactive are the calls of the source. Rule as the data show it: active = growth inhibition above about 70%; inactive = the rest.

For `CCOC(=O)C1C2OC(=O)C(C(=O)C2CN(CCCl)CCCl)C1C1CC=C(CC2=CCC(C3C4C(=O)OC(C(CN(CCCl)CCCl)C4=O)C3C(=O)OCC)CC2)CC1` (stereo unspecified), the growth inhibition was 96% (active) in experiment [1] (setting [7]); 97% (active) in experiment [1] (setting [8]); 53.5% in experiment [1] (at 50.0 µM); 84% (active) in experiment [2] (setting [7]); 99% (active) in experiment [2] (setting [8]); 57.2% in experiment [2] (at 50.0 µM). Moreover, the growth inhibition was 68% in experiment [3] (setting [7]); 96% (active) in experiment [3] (setting [8]); 57.1% in experiment [3] (at 50.0 µM); 93% (active) in experiment [4] (setting [7]); 96% (active) in experiment [4] (setting [8]); 54.1% in experiment [4] (at 50.0 µM). The growth inhibition in experiment [5] (setting [7]) is 49%; in experiment [5] (setting [8]), 97% (active); in experiment [5] (at 50.0 µM), 49.5%; in experiment [6] (setting [7]) it was 95% (active); in experiment [6] (setting [8]), 98% (active); in experiment [6] (at 50.0 µM), 65.3%.

Turning to `CC(C)(C)C1=CC(=C/C=C/c2cc(C(C)(C)C)[o+]c(C(C)(C)C)c2)C=C(C(C)(C)C)O1`, the growth inhibition is 99% (active) in experiment [1] (setting [7]); 93% (active) in experiment [1] (setting [8]); 67.3% in experiment [1] (at 50.0 µM); 99% (active) in experiment [2] (setting [7]); 96% (active) in experiment [2] (setting [8]); 95.6% (active) in experiment [2] (at 50.0 µM). Also, the growth inhibition is 99% (active) in experiment [3] (setting [7]); 94% (active) in experiment [3] (setting [8]); 52.5% in experiment [3] (at 50.0 µM); 99% (active) in experiment [4] (setting [7]); 94% (active) in experiment [4] (setting [8]); 96% (active) in experiment [4] (at 50.0 µM). The growth inhibition was 99% (active) in experiment [5] (setting [7]); 94% (active) in experiment [5] (setting [8]); 94.3% (active) in experiment [5] (at 50.0 µM); 99% (active) in experiment [6] (setting [7]); 95% (active) in experiment [6] (setting [8]); 37.5% in experiment [6] (at 50.0 µM).

`CCCC[CH2][Sn]([CH2]CCCC)[CH2]CCCC.CCCC[CH2][Sn]([CH2]CCCC)[CH2]CCCC`: the growth inhibition in experiment [1] (setting [7]) was 78% (active); in experiment [1] (setting [8]) it was 99% (active); in experiment [1] (at 50.0 µM), 99.2% (active); in experiment [2] (setting [7]), 61%; in experiment [2] (setting [8]), 100% (active); in experiment [2] (at 50.0 µM), 99.5% (active). Further, the growth inhibition in experiment [3] (setting [7]) is 67%; in experiment [3] (setting [8]) it was 100% (active); in experiment [3] (at 50.0 µM), 99.5% (active); in experiment [4] (setting [7]), 8%; in experiment [4] (setting [8]) it was 99% (active); in experiment [4] (at 50.0 µM), 98.8% (active). In addition, the growth inhibition in experiment [5] (setting [7]) is 20%; in experiment [5] (setting [8]), 100% (active); in experiment [5] (at 50.0 µM), 98.8% (active); in experiment [6] (setting [7]), 46%; in experiment [6] (setting [8]) it was 100% (active); in experiment [6] (at 50.0 µM) it was 99.1% (active).

For the compound `CC(=O)OC1C(=O)OCC23CCC4(C)OC4C2OC2CC(OC(=O)/C=C/C=C/C(=O)OCCC1C)C3(C)C21CO1` (stereo unspecified), the growth inhibition in experiment [1] (setting [7]) was 99% (active); in experiment [1] (setting [8]), 99% (active); in experiment [1] (at 50.0 µM), 92.6% (active); in experiment [2] (setting [7]), 100% (active); in experiment [2] (setting [8]), 100% (active); in experiment [2] (at 50.0 µM) it was 93.8% (active). Also, the growth inhibition in experiment [3] (setting [7]) was 99% (active); in experiment [3] (setting [8]), 99% (active); in experiment [3] (at 50.0 µM), 93.8% (active); in experiment [4] (setting [7]) it was 98% (active); in experiment [4] (setting [8]) it was 98% (active); in experiment [4] (at 50.0 µM) it was 92.5% (active). For the same compound, the growth inhibition was 99% (active) in experiment [5] (setting [7]); 98% (active) in experiment [5] (setting [8]); 92.6% (active) in experiment [5] (at 50.0 µM); 100% (active) in experiment [6] (setting [7]); 99% (active) in experiment [6] (setting [8]); 92.3% (active) in experiment [6] (at 50.0 µM).

Turning to `COC12C(COC(C)=O)C3=C(C(=O)C(C)=C(N4CCCCC4)C3=O)N1CC1NC12` (stereo unspecified), the growth inhibition was 93% (active) in experiment [1] (setting [7]); 97% (active) in experiment [1] (setting [8]); 89.5% (active) in experiment [1] (at 50.0 µM); 96% (active) in experiment [2] (setting [7]); 95% (active) in experiment [2] (setting [8]); 91.7% (active) in experiment [2] (at 50.0 µM). Further, the growth inhibition in experiment [3] (setting [7]) was 79% (active); in experiment [3] (setting [8]), 97% (active); in experiment [3] (at 50.0 µM) it was 90.5% (active); in experiment [4] (setting [7]), 93% (active); in experiment [4] (setting [8]), 97% (active); in experiment [4] (at 50.0 µM) it was 86.6% (active). The growth inhibition in experiment [5] (setting [7]) was 67%; in experiment [5] (setting [8]), 96% (active); in experiment [5] (at 50.0 µM), 88% (active); in experiment [6] (setting [7]) it was 98% (active); in experiment [6] (setting [8]), 97% (active); in experiment [6] (at 50.0 µM), 90% (active).

On to `C[C@H]1C/C=C/[C@H]2[C@@H]3O[C@]3(C)[C@@H](C)[C@H]3[C@H](Cc4ccccc4)NC(=O)[C@]32OC(=O)O/C=C/[C@@](C)(O)C1=O`, for which the growth inhibition in experiment [1] (setting [7]) was 21%; in experiment [1] (setting [8]), 30%; in experiment [1] (at 50.0 µM) it was 72.7% (active); in experiment [2] (setting [7]), 19%; in experiment [2] (setting [8]) it was 53%; in experiment [2] (at 50.0 µM), 91.3% (active). Also, the growth inhibition in experiment [3] (setting [7]) is 19%; in experiment [3] (setting [8]), 14%; in experiment [3] (at 50.0 µM), 32.7%; in experiment [4] (setting [7]) it was 25%; in experiment [4] (setting [8]), 36%; in experiment [4] (at 50.0 µM) it was 67.3%. Moreover, the growth inhibition was 28% in experiment [5] (setting [7]); 48% in experiment [5] (setting [8]); 83.2% (active) in experiment [5] (at 50.0 µM); 17% in experiment [6] (setting [7]); 46% in experiment [6] (setting [8]); 81.8% (active) in experiment [6] (at 50.0 µM).

On to `CCC[CH2][Sn]1([CH2]CCC)[O]CC[S]1`, for which the growth inhibition is 83% (active) in experiment [1] (setting [7]); 99% (active) in experiment [1] (setting [8]); 99.1% (active) in experiment [1] (at 50.0 µM); 87% (active) in experiment [2] (setting [7]); 99% (active) in experiment [2] (setting [8]); 99% (active) in experiment [2] (at 50.0 µM). For the same compound, the growth inhibition is 81% (active) in experiment [3] (setting [7]); 99% (active) in experiment [3] (setting [8]); 98.2% (active) in experiment [3] (at 50.0 µM); 78% (active) in experiment [4] (setting [7]); 99% (active) in experiment [4] (setting [8]); 97.3% (active) in experiment [4] (at 50.0 µM). Besides, the growth inhibition is 87% (active) in experiment [5] (setting [7]); 99% (active) in experiment [5] (setting [8]); 96.1% (active) in experiment [5] (at 50.0 µM); 84% (active) in experiment [6] (setting [7]); 99% (active) in experiment [6] (setting [8]); 99.2% (active) in experiment [6] (at 50.0 µM).
